This is an account of results in PubChem BioAssay (NCATS).

Assay [1] addresses Aldehyde dehydrogenase, mitochondrial (Homo sapiens) (UniProt P05091). Description: qHTS for Inhibitors of the Aldehyde Dehydrogenase Family (ALDH2) Primary screen (AID 2061308). Note: nearly all actives have a fitted effect of over 55% in size. The settings on record: ALDH2 enzyme inhibition qHTS, 1536-well; series mostly up to 56 µM.
Assay [2] addresses Retinaldehyde dehydrogenase 3 (Homo sapiens) (UniProt P47895). Description: qHTS for Inhibitors of the Aldehyde Dehydrogenase Family (ALDH1A3) Primary screen (AID 2061315). As to conditions: ALDH inhibition qHTS; series mostly up to 56 µM. Background: In qHTS, concentration-response curves come from the screen itself.

Each structure is given as a SMILES string. Records with an inconclusive call do not appear. A call without a number means that no potency is given here. Activity calls are given as the source filed them. Calls come from the whole dose curve; as a rule, active = well fitted curve in the direction sought with a large enough effect; inconclusive = small, poorly fitted or top-dose-only effect, or another doubt; inactive = no such curve, though single readings can be large; an effect the other way counts as inactive or inconclusive.

With `COc1ccc(-c2ccc3ncnc(NCc4cccs4)c3c2)cc1`, the Potency entry in assay [1] and in assay [2] was “inactive” in each case.
Take `CC(=O)N1CCc2cc(S(=O)(=O)N3CCN(S(=O)(=O)c4c(F)cccc4F)CC3)ccc21`: the Potency entry in assay [1] and in assay [2] was “inactive” each time.
Turning to `COc1cccc(C2c3c(ncn(-c4ccc(-c5ccccc5)cc4)c3=N)Oc3ccc4ccccc4c32)c1` (stereo not given), the Potency result in assay [1] and in assay [2] was “inactive” each time.
As to `COc1ccc(Cl)cc1S(=O)(=O)N1CCN(S(=O)(=O)c2ccc3c(c2)OCCO3)CC1`, the Potency entry in assay [1] and in assay [2] was “inactive” in each case.
On to `Cc1cc(C)nc(NC(=S)N2CCN(c3cc(Br)cc(C(F)(F)F)c3)CC2)c1`, for which the Potency entry in assay [1] and in assay [2] was “inactive” throughout.
`Cc1ccc(-c2ccc(=O)n(CC(=O)NCCC3CC3)n2)cc1`: the Potency entry in assay [1] and in assay [2] was “inactive” in each case.
Take `COc1ccccc1C(=O)Nc1nc(-c2ccccc2)cs1`: the Potency result in assay [1] and in assay [2] was “inactive” throughout.
Turning to `CC#CC(=O)Nc1ccc2ncnc(Nc3cccc(Br)c3)c2c1`, the Potency entry in assay [1] and in assay [2] was “inactive” each time.
With `Cc1ccc(NS(=O)(=O)c2ccc3c(c2)NC(=O)CO3)cc1C`, the Potency entry in assay [1] and in assay [2] was “inactive” in each case.
With `Cc1nc(NCc2ccccc2)c2nc(-c3ccccc3)n(CCCN(C)C)c2n1`, the Potency result in assay [1] and in assay [2] was “inactive” each time.
Take `Fc1cccc(CNc2ncnc3ccc(-c4cccc(Cl)c4)cc23)c1`: the Potency result in assay [1] and in assay [2] was “inactive” in each case.
On to `Cc1cccc(-n2cnc3cc(C(=O)NC4CCCC4)ccc32)c1`, for which the Potency result in assay [1] and in assay [2] was “inactive” in each case.
Regarding `COc1ccc(-c2nnc3n2N=C(c2cc(OC)ccc2OC)CS3)cc1`, the Potency entry in assay [1] and in assay [2] was “inactive” in each case.
Regarding `Cc1ccc(S(=O)(=O)Nc2ccccc2C(=O)Nc2ccc(-c3ccccc3)cc2)cc1`, the Potency entry in assay [1] and in assay [2] was “inactive” in each case.
Take `Cc1cc(C)nc(NC(=S)N2CCN(c3ncccn3)CC2)c1`: the Potency result in assay [1] and in assay [2] was “inactive” throughout.
